Measurements as given in ChEMBL document CHEMBL3988442, “University of Dundee, Small-Polar-MMV Screening Library” (2021).

Tests used:
[1] = target: T1, Aspartate--tRNA(Asp/Asn) ligase (Mycobacterium tuberculosis (strain ATCC 25618 / H37Rv)) (UniProt P9WFW3); assay: Assay for Asp RNA synthetase-1 from Mycobacterium tuberculosis; assay type: functional; set-up: scale not given: direction of the effect not stated beside the values; settings: 30 µM; note: in the data most compounds retested in dose-response had high values
T1 sequence (whole entry): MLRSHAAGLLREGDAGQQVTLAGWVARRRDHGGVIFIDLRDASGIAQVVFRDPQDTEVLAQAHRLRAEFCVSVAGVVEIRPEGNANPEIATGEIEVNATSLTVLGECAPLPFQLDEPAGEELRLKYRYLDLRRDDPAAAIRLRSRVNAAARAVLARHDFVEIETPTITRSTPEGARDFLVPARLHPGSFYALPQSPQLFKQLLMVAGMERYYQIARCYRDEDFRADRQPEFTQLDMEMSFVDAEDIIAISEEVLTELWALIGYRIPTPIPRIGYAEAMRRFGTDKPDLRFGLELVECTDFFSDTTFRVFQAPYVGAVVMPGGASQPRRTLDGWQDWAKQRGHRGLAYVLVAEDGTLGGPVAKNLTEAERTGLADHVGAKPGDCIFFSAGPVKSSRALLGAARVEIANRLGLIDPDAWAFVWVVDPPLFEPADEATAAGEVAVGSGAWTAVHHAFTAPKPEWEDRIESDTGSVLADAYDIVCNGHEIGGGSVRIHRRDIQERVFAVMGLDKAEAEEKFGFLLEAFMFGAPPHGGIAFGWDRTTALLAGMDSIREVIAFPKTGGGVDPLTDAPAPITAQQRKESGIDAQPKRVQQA

[2] = target: Shiga toxin 2 (Escherichia coli O157:H7) (UniProt P09385+P09386); assay: E. coli 0.157:H7 Shiga Toxin SOP - stx2 screening assay; assay type: functional; set-up: scale not given: direction of the effect not stated beside the values; settings: 30 µM

Structure (SMILES)	Percent Effect [1] [%]	Percent Effect [2] [%]
COc1cccc(-n2c(C)cc(C(=O)O)c2C)c1	-3.77	5.95
CC(=O)N1CCNCC1c1cccc(C(=O)N(C)C)c1 (stereo unspecified)	-4.15	8.72
COCCN1CCCN(C(=O)NC(C)Cn2cccn2)CC1 (stereo unspecified)	1.3	-9.78
Cc1cc(CN2CCN(CCOc3cccc(C#N)c3)CC2)no1	2.73	20.5
Fc1cnc(N2CCCC3(CN(Cc4ccncc4)CCO3)C2)nc1 (stereo unspecified)	7.9	-0.17
NC(=O)c1csc(C(=O)N2CCCCC2Cn2cccn2)c1 (stereo unspecified)	-1.92	6.89
Cc1nccn1-c1cc(CNC(=O)c2ccccn2)ccn1	8.28	-3.43
CC(=O)N1CCCN(CC(C)(O)c2cccc(C(F)(F)F)c2)CC1 (stereo unspecified)	0.301	-32.4
O=C(CCc1ccccc1)N1CCn2cc(Cn3cncn3)nc2C1	-1.12	-10
Cc1csc(CNC(=O)Nc2cc(C(F)(F)F)c[nH]c2=O)n1	-5.12	8.58
CCC(O)CN1CCN(C(=O)c2cccn2Cc2cccs2)CC1 (stereo unspecified)	0.685	9.26
O=C(Cc1ccccn1)N1CCC2(CC1)CC(Oc1ccccn1)CO2 (stereo unspecified)	-3.87	-3.37
CCc1cc(NCc2ccccc2CN2CCCC2)n2ncnc2n1	7.58	-25.4
O=C(CCC1CCCC1)NCCn1nc(C2CCNC2)c2nccnc21 (stereo unspecified)	1.74	-35.4
O=C1CCCN1Cc1ncn2c1CN(C(=O)c1cccc(F)c1)CCC2	-3.2	3.75
c1cnc(-c2nc(CN3CCCC(Cn4cncn4)C3)cs2)nc1 (stereo unspecified)	-1.55	20.5
Cc1noc(C)c1CN1CCN(Cc2nccn2C)CC1	-5.33	-1.2
Cc1ccc(S(=O)(=O)NC(=O)c2c(C)noc2C(C)C)cc1C	1.59	8.34
COc1ccc2c(c1)CCN(CCC(=O)NC1CCCCC1)CC2	-0.993	-9.64
Cc1cc(C)n(CCCNC(=O)C(C)NC(=O)c2ccccc2Cl)n1 (stereo unspecified)	1.92	-4.43
c1ccc(N2CCCC3(COCCN(c4nccs4)C3)C2)nc1 (stereo unspecified)	3.08	-3.13
Cc1ccc(C(C)NC(=O)Nc2ccccc2CN2CCOCC2)o1 (stereo unspecified)	-6.02	17.3
CCC(C)N(C)CCNC(=O)NCc1cccc(-n2cncn2)c1 (stereo unspecified)	-1.54	-5.27
Cn1cc(CCC(=O)N2CCN(Cc3ccncc3)CC2)cn1	-1.76	1.29
COC(=O)c1ccc(N2CCN(C(=O)c3ccncc3)C(C)C2)cc1 (stereo unspecified)	-2.26	-11.4
Cc1occc1C(=O)N1CCC2(CCC(=O)N(CC(N)=O)C2)CC1	-2.4	-17.1
Cc1ccc(S(=O)(=O)N2CSCC2C(=O)N(C)C2CC2)cc1Cl (stereo unspecified)	3.03	19.2
CN(C)C1CCN(C(=O)NCc2ccccc2Cn2cncn2)CC1	-2.31	0.165
